# Data from PubChem BioAssay (EPA / NIEHS).
# Activity calls are given as the source filed them. The calls were made as follows: active = hit-call score of the fitted dose curve at least 0.9, where 1 is the maximum; inactive = score below 0.9.
# Read-out: Cytochrome P450 4A22 (Homo sapiens) (UniProt Q5TCH4)
# Experiment: LTEA_HepaRG_CYP4A22: Life Technologies and Expression Analysis (LTEA) Assay for Cytochrome P450 4A22 (CYP4A22) using HepaRG (AID 2283495)
# Conditions: mRNA level, 48 h; actives raise or lower the signal
# Procedure: LTEA_HepaRG is a cell based, multiplexed-readout assay that uses HepaRG, a human liver cell line, with measurements taken at 48 hours after chemical dosing on a 96-well plate.LTEA_HepaRG_CYP4A22 is one of 102 assay component(s) measured in the LTEA HepaRG cell culture assay. It is a marker of NR mediated metabolism.Data from the assay component LTEA_HepaRG_CYP4A22 was analyzed into 1 endpoint. This assay endpoint, LTEA_HepaRG_CYP4A22, was analyzed with bidirectional fitting relative to DMSO as the negative control and baseline of activity. Using a type of inducible reporter, measures of mRNA induction for gain or loss-of-signal activity can be used to understand regulation of transcription factor activity. To generalize the intended target to other relatable targets, this assay endpoint is annotated to the cyp intended target family, where the subfamily is xenobiotic metabolism.
# A total of 1060 chemcials from the ToxCast library were tested in eight-point concentration-response experiments. Cell culture and cytotoxicity assays were conducted at Thermo Fisher Scientific's Custom Services facility (Madison, WI). A single lot of human HepaRG cells (Thermo Fisher Scientific, Frederick, MD) was used for the cell culture experiments. 96-well format collagen type I coated plates of human HepaRG cells were prepared using established methods. Briefly, cryopreserved HepaRG cells were thawed, plated at a density of approximately 100,000 cells/well in HepaRG Thaw, Plate, and General Purpose media (HPRG770, Thermo Fisher Scientific), and incubated for 48 hours. 0.5% DMSO was selected as vehicle control to balance the requisite need of DMSO in HepaRG cultures to maintain differentiation (for example, baseline metabolism, proportions of hepatocytes vs. cholangiocytes), while enabling further hepatic receptor pathway activation (for example, PXR and CAR) in response to chemical exposure. 48 hours after plating, the culture medium was replaced with HepaRG Serum-Free Incudtion Media. Cells were exposed to each test chemical in duplicate and maintained in CO2 incubators for another 48 hours. Chemical plates were thawed to room temperature and 200x concentrations of treatment groups were prepared. 8-point conentration-reponse curves were made with the highest exposure at 100 uM, followed by half-log dilutions, all in 0.5% DMSO. Each test plate contained variouse controls, induction positive controls (1mM phenobarbital), cytotoxicity positive controls ([…] aflatoxin B1), vehicle controls (0.5% DMSO), and total lysis controls (0.5% DMSO). Cell morphology images were taken using an Essen IncuCyte FLR automated microscope, with six 96-well plates imaged in about 24 minutes. Images were captured and exported and JPEG files. Spent culture media was transfered to black-well plates for the LDH assay, and remaining media was sorted at -80 C for later use. Cells were treated with RLT buffer and frozen until shipped for gene expression analysis. Total RNA was isolated from the cell suspension in 75 uL of Buffer RLT (Qiagen, Germantown, MD 20874) by Quintiles/Expression Analysis (Durham, NC) using a custom isolation procedure. Total RNA from each plate well was transferred to a preamplification plate. Fluidigm's 96.96 Dynamic ArrayTM (Fluidigm, Amsterdam, the Netherlands) technology was used for gene expression analyses by quantitative reverse transcription polymerase chain reaction (qRT-PCR, performed by Quintiles/Expression Analysis, Durham, NC)89. Standard TaqManTM Assays (Applied Biosystems/ThermoFisher Scientific, Foster City, CA) were used to assess the expression of 93 genes selected based on their selectivity and sensitivity to important hepatic receptors known to be modulated by environmental chemicals; importance in human hepatocyte functionality; and hepatotoxicity. […]
Structure (SMILES),outcome,AC50
CCCSP(=O)(OCC)SCCC,inactive,–
CCOC(=O)COc1cc(-c2nn(C)c(OC(F)F)c2Cl)c(F)cc1Cl,inactive,–
CCCOc1nn(C(=O)NS(=O)(=O)c2ccccc2C(=O)OC)c(=O)n1C,inactive,–
Nc1c(Cl)cc([N+](=O)[O-])cc1Cl,–,74.2 µM (active)
CC(Oc1cccc(Cl)c1)C(=O)O (stereo not given),inactive,–
CON=C(C(=O)OC)c1ccccc1CON=C(C)c1cccc(C(F)(F)F)c1,inactive,–
CCC(CC)Nc1c([N+](=O)[O-])cc(C)c(C)c1[N+](=O)[O-],inactive,–
CN(C)NC(=O)CCC(=O)O,inactive,–
CCOP(=O)(NC(C)C)Oc1ccc(SC)c(C)c1 (stereo not given),–,19.5 µM (active)
CSC1=N[C@@](C)(c2ccccc2)C(=O)N1Nc1ccccc1,–,30.6 µM (active)
CC(C)[C@H](C(=O)O[C@H](C#N)c1cccc(Oc2ccccc2)c1)c1ccc(Cl)cc1,inactive,–
CSc1nnc(C(C)(C)C)c(=O)n1N,inactive,–
CC(=NC#N)N(C)Cc1ccc(Cl)nc1,inactive,–
CC(C1CC1)C(O)(Cn1cncn1)c1ccc(Cl)cc1 (stereo not given),–,44.9 µM (active)
CCNc1nc(Cl)nc(NC(C)(C)C#N)n1,inactive,–
COc1cccc(C(=O)NN(C(=O)c2cc(C)cc(C)c2)C(C)(C)C)c1C,inactive,–
CCC(=NOC/C=C/Cl)C1=C(O)CC(C2CCOCC2)CC1=O (stereo not given),inactive,–
CCc1cccc(CC)c1N(COC)C(=O)CCl,inactive,–
CCOP(=O)(OCC)Oc1cc(C)nc(C(C)C)n1,inactive,–
COP(=O)(OC)SCn1c(=O)oc2cc(Cl)cnc21,–,46.7 µM (active)

Structure (SMILES),outcome,AC50
CCOP(=O)(SC(C)CC)N1CCSC1=O (stereo not given),–,12.6 µM (active)
CCOP(=S)(OCC)Oc1cc(C)nc(C(C)C)n1,inactive,–
CNC(=O)ON=C(C)SC,inactive,–
Cc1cc(C2CC2)nc(Nc2ccccc2)n1,inactive,–
CCOP(=S)(OCC)Oc1ccc([N+](=O)[O-])cc1,inactive,–
CC1(C(=O)Nc2ccc(O)c(Cl)c2Cl)CCCCC1,inactive,–
C#CC(C)(C)NC(=O)c1cc(Cl)cc(Cl)c1,–,40.9 µM (active)
COc1ccc(C(=CC(=O)N2CCOCC2)c2ccc(Cl)cc2)cc1OC,–,50 µM (active)
C#CCC1=C(C)C(OC(=O)C2C(C=C(C)C)C2(C)C)CC1=O (stereo not given),–,81.5 µM (active)
Nc1nc(N)nc(NC2CC2)n1,inactive,–
CCCCSP(=O)(SCCCC)SCCCC,–,68.1 µM (active)
CCCOCC(=Nc1ccc(Cl)cc1C(F)(F)F)n1ccnc1,–,15.8 µM (active)
CC(C)N(C(=O)SCC(Cl)=C(Cl)Cl)C(C)C,inactive,–
CCCCN(CC)c1c([N+](=O)[O-])cc(C(F)(F)F)cc1[N+](=O)[O-],inactive,–
CCOC(=O)CC(SP(=O)(OC)OC)C(=O)OCC (stereo not given),inactive,–
CCOP(=S)(OCC)OC(Cl)C(Cl)(Cl)Cl (stereo not given),inactive,–
CN1COCN(Cc2cnc(Cl)s2)C1=N[N+](=O)[O-],inactive,–
N#CSCSC#N,–,90.6 µM (active)
CN(C)C(=O)Nc1cccc(C(F)(F)F)c1,inactive,–
S=C1NCCN1,inactive,–
